In assay [1] the target is Glutathione peroxidase 1 (Homo sapiens) (UniProt P07203). The assay is described as follows: Primary qHTS Assay for Inhibitors of Recombinant Selenoprotein Glutathione Peroxidase 1 (GPX1) (AID 1845191). Further: nearly all actives have a fitted effect of over 65% in size. On activity, negative = inhibition: on the % scale 0 is the no-effect control and ±100 the full control effect. The note with it: recombinant GPX1, GR-coupled NADPH fluorescence, 15 min; series mostly up to 48.8 µM. The gist of the method:
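GR-coupled assay: compounds preincubated 30 min at room temperature with GPX1, then reaction started with CHP; final 10 nM GPX1, 1 mM GSH, 0.5 mM CHP, 0.5 mM NADPH, 100 nM GR, 0.01% BSA, pH 7.5 Tris buffer. NADPH fluorescence (340/450 nm) read at 0 and 15 min.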

Assay [2] addresses Phospholipid hydroperoxide glutathione peroxidase GPX4 (Homo sapiens) (UniProt P36969). Nature of the assay: Primary qHTS Assay for Inhibitors of Recombinant Selenoprotein Glutathione Peroxidase 4 (GPX4) (AID 1845192). Further: on the % scale 0 is the no-effect control and ±100 the full control effect; nearly all actives have a fitted effect of over 65% in size. The following applies: recombinant GPX4, GR-coupled NADPH fluorescence, 15 min; series mostly up to 50 µM. Summed up: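 GR-coupled assay: recombinant GPX4 preincubated 30 min with compound at room temperature; final 200 nM GPX4, 1 mM GSH, 0.5 mM cumene hydroperoxide, 0.5 mM NADPH, 100 nM GR, 0.01% BSA, pH 7.5 Tris. NADPH fluorescence (340/450 nm) read at 0 and 15 min.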
Background: qHTS replaces the single test concentration by a dilution series.

The target in assay [3] is Luciferin 4-monooxygenase (Photinus pyralis) (UniProt P08659). The assay is described as follows: Primary firefly luciferase (FLuc) qHTS assay for identification of artifact compounds. (AID 1845220). Further: nearly all actives have a fitted effect of over 60% in size. Further: potency means the concentration at half of the fitted maximal effect.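 On activity change, negative = inhibition: plate controls were DMSO vehicle for no effect and no enzyme for full effect.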 The note with it: purified firefly luciferase, luminescence, 5 min; series mostly up to 54.1 µM. Summed up: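 D-luciferin and ATP (10 uM each, final) in Tris acetate buffer pH 7.6 were incubated with compounds for 15 min at room temperature. The reaction was started with 10 nM Photinus pyralis luciferase and luminescence read after 5 min. Percent inhibition was fitted to a 4-parameter Hill equation.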

Assay [4] can be described thus: Primary fluorescence-based thiol-reactive (MSTI) qHTS assay for identification of artifact compounds. (AID 1845221).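 Further: thiol-reactive compounds lower the probe fluorescence signal; nearly all actives have a fitted effect of over 65% in size.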 The note with it: MSTI thiol-reactivity probe, 1 h; series mostly up to 53.8 µM. Summed up:
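A multi-concentration qHTS design tested compounds against 4 uM MSTI, pH 7.4 phosphate-buffered saline. Plates were protected from light for 1 h at room temperature before imaging fluorescence.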

Assay [5] concerns Nanoluciferase (engineered Oplophorus gracilirostris luciferase). The assay is described as follows: Primary Nanoluciferase (NLuc) qHTS assay for identification of artifact compounds. (AID 1845222).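 Further: 0% = DMSO and -100% = no enzyme.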 The note with it: NLuc-conditioned medium, Nano-Glo luminescence, 5 min; series mostly up to 54.1 µM. Summed up: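 Diluted conditioned medium from NLuc-expressing S16 cells treated with compounds for 15 min at room temperature, then Nano-Glo substrate added; luminescence read after 5 min. Percent inhibition versus no-enzyme and DMSO controls fitted to 4-parameter Hill equation.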

Structures are written as SMILES. Values without a mark were called inactive. Inconclusive results are not listed. Activity calls are given as the source filed them. The call rests on the fitted dose curve; in most records, active means well fitted curve in the direction sought with a large enough effect; inconclusive means small, poorly fitted or top-dose-only effect, or another doubt; inactive means no such curve, though single readings can be large; an effect the other way counts as inactive or inconclusive.

Phospholipid hydroperoxide glutathione peroxidase GPX4 (Homo sapiens), sequence (P36969 whole entry, looked up): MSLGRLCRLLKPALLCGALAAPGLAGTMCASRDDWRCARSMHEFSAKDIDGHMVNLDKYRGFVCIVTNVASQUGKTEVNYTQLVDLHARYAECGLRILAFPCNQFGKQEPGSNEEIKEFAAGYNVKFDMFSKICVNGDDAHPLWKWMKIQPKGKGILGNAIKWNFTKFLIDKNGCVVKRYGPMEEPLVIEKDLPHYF
Glutathione peroxidase 1 (Homo sapiens), sequence (P07203 whole entry, looked up): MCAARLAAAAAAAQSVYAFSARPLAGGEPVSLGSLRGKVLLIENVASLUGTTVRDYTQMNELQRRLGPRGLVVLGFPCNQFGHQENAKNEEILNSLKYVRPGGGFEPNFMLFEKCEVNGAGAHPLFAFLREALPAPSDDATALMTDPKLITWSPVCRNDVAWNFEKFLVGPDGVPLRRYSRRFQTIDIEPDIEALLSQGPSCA

Take `CC(=O)O[C@H]1[C@H](O)C[C@@]2(C)C(CC[C@]3(C)C2CC=C2C4CC(C)(C)CC[C@]4(C(=O)O)CC[C@]23C)C1(C)C` (stereo not given in full): the Potency entry in assay [1], in assay [2], in assay [3], in assay [4] and in assay [5] was “inactive” throughout.
Take `O=C(Nc1cccc2cccnc12)c1ccc(N2C(=O)[C@@H]3C4C=CC(C4)[C@@H]3C2=O)cc1`: the Potency entry in assay [1], in assay [2], in assay [3], in assay [4] and in assay [5] was “inactive” in each case.
Take `Cc1cc(N2CCN(C(=O)Oc3ccc(-c4ccccc4)cn3)CC2)c2ccccc2n1`: the Potency result in assay [1], in assay [2], in assay [3], in assay [4] and in assay [5] was “inactive” each time.
`Cc1c(C(=O)Nc2ccc(N3CCC(N4CCOCC4)CC3)c(C#N)c2)cnn1-c1ccc(Cl)cc1`: the Potency entry in assay [1], in assay [2], in assay [3], in assay [4] and in assay [5] was “inactive” each time.
As for `CCNC(=O)c1noc(-c2cc(Cl)c(O)cc2O)c1-c1ccc(OC)cc1`, the Potency entry in assay [1], in assay [2], in assay [3], in assay [4] and in assay [5] was “inactive” throughout.
With `Fc1ccc(N2CCN(CCC3OCCc4ccccc43)CC2)cc1` (stereo not given), the Potency entry in assay [1], in assay [2], in assay [3], in assay [4] and in assay [5] was “inactive” throughout.
Consider `CCCCC1CCC(c2nc(-c3ccncc3)no2)CC1` (stereo not given), for which the Potency entry in assay [1], in assay [2], in assay [3], in assay [4] and in assay [5] was “inactive” each time.
Regarding `C=C1CC[C@@H]2[C@](C)(CO)[C@H](O)CC[C@@]2(C)[C@@H]1CC(=O)C1=CCOC1=O`, the Potency result in assay [1], in assay [2], in assay [3], in assay [4] and in assay [5] was “inactive” each time.
Turning to `O=C1COc2nccc(-c3ccccc3F)c2CN1Cc1cc(C(F)(F)F)cc(C(F)(F)F)c1`, the Potency entry in assay [1], in assay [2], in assay [3], in assay [4] and in assay [5] was “inactive” in each case.
For `CC(C)(O)c1ccn2c(-c3ccc(F)c(-c4ccc(F)cc4C#N)c3)cnc2c1F`, the Potency result in assay [1], in assay [2], in assay [3], in assay [4] and in assay [5] was “inactive” each time.
Regarding `NS(=O)(=O)c1ccc(N2CCN(CC[C@@H]3OCCc4ccccc43)CC2)cc1`, the Potency result in assay [1], in assay [2], in assay [3], in assay [4] and in assay [5] was “inactive” throughout.
Turning to `Cc1sc2c(c1C)C(c1ccc(Cl)cc1)=N[C@@H](CC(=O)Nc1ccc(OCCOCCOCCOCCNc3cccc4c3C(=O)N(C3CCC(=O)NC3=O)C4=O)cc1)c1nnc(C)n1-2` (stereo not given in full), the Potency entry in assay [1], in assay [2], in assay [3], in assay [4] and in assay [5] was “inactive” in each case.
Consider `O=C(COc1ccc(C(=O)c2ccccc2)cc1)NC1CCN(Cc2ccccc2)CC1`, for which the Potency entry in assay [1], in assay [2], in assay [3], in assay [4] and in assay [5] was “inactive” throughout.
Turning to `Cc1cccc(-c2[nH]ncc2-c2ccnc3ccccc23)n1`, the Potency entry in assay [1], in assay [2], in assay [3], in assay [4] and in assay [5] was “inactive” in each case.
For the molecule `Cc1ccc(N2CCN(S(=O)(=O)N3CCCCC3)CC2)c(C)c1`, the Potency entry in assay [1], in assay [2], in assay [3], in assay [4] and in assay [5] was “inactive” throughout.
As to `CCN1CCN(Cc2ccc(NC(=O)c3ccc(C)c(Oc4ncnc5[nH]c(C)cc45)c3)cc2C(F)(F)F)CC1`, the Potency result in assay [1], in assay [2], in assay [3], in assay [4] and in assay [5] was “inactive” in each case.
With `O=C(Nc1ccc(N2C(=O)[C@@H]3[C@H](C2=O)[C@@H]2C=C[C@H]3C2)c(Cl)c1)c1ccccn1`, the Potency entry in assay [1], in assay [2], in assay [4] and in assay [5] was “inactive” throughout. Also, the Potency in assay [3] was 19 µM (active).
In the case of `N#CC(CCCN1CCN(/N=C/c2cccnc2)CC1)(c1ccccc1)c1ccccc1`, the Potency entry in assay [1], in assay [2], in assay [3], in assay [4] and in assay [5] was “inactive” in each case.
For the molecule `CNC(C)C(=O)NC(C(=O)N1CCCC1C(=O)Nc1snnc1-c1ccccc1)C1CCCCC1` (stereo not given), the Potency entry in assay [1], in assay [2], in assay [3], in assay [4] and in assay [5] was “inactive” throughout.
Regarding `CC(C)(C)c1ccc(NC(=O)N2CCN(c3ncccc3Cl)CC2)cc1`, the Potency entry in assay [1], in assay [2], in assay [3], in assay [4] and in assay [5] was “inactive” each time.
As to `C=C1C(=O)O[C@@H]2C(OC(=O)/C(C)=C\C)/C(C)=C\C(=O)/C=C(\C)C[C@H](O)[C@@H]12` (stereo not given in full), the Potency result in assay [1], in assay [2], in assay [3], in assay [4] and in assay [5] was “inactive” throughout.
Consider `Cc1ccnc(NC(=O)C(C)c2cccc(C(=O)c3ccccc3)c2)c1` (stereo not given), for which the Potency result in assay [1], in assay [2], in assay [3], in assay [4] and in assay [5] was “inactive” each time.
Take `CCC(C)C(=O)Oc1cc(C)ccc1C1(COC(=O)C(C)C)CO1` (stereo not given): the Potency entry in assay [1], in assay [2], in assay [3], in assay [4] and in assay [5] was “inactive” in each case.
Take `Cc1cc(NC(=O)NCCN2CCC(O)(Cc3ccccc3)CC2)c2ccccc2n1`: the Potency entry in assay [1], in assay [2], in assay [3], in assay [4] and in assay [5] was “inactive” throughout.
On to `C/C=C(/C)C(=O)OC1C=C2C3C(C)C(C)C(OC(=O)C(C)C(C)O)CC3(C)CCC2(C)C2(C)CC(OC(C)=O)C3C(C)(C)C(O)C(=O)CC3(C)C12` (stereo not given), for which the Potency entry in assay [1], in assay [2], in assay [3], in assay [4] and in assay [5] was “inactive” throughout.
For the molecule `CC(C)(CO)c1cc2cc(NC(=O)C3(c4ccc5c(c4)OC(F)(F)O5)CC3)c(F)cc2n1CC(O)CO` (stereo not given), the Potency entry in assay [1], in assay [2], in assay [3], in assay [4] and in assay [5] was “inactive” in each case.
For the molecule `Cc1ccc(C)c(NC(=O)[C@@H]2CCCN2S(=O)(=O)c2cccc3cccnc23)c1`, the Potency result in assay [1], in assay [2], in assay [3], in assay [4] and in assay [5] was “inactive” each time.
Turning to `C[C@H]1CC[C@@]2(OC1)O[C@H]1CC3[C@@H]4CC[C@@H]5C[C@@H](O[C@@H]6O[C@H](CO)[C@@H](O[C@@H]7O[C@@H](C)[C@H](O)[C@@H](O)[C@H]7O)[C@H](O)[C@H]6O[C@@H]6O[C@H](CO)[C@@H](O)[C@H](O)[C@H]6O)CC[C@]5(C)C4CC[C@]3(C)[C@H]1[C@@H]2C` (stereo not given in full), the Potency entry in assay [1] and in assay [2] was “inactive” throughout. In addition, the activity change, negative = inhibition in assay [3] is 0.648% [at 11.6 µM]. Further, in assay [4], the activity change, negative = thiol reactive was 131% [at 11.5 µM]. For the same molecule, the activity, negative = inhibition in assay [5] is 2.19% [at 11.6 µM].

For the origin of these results see PubChem BioAssay (NCATS).
